Among the data in PubChem BioAssay are viability and remaining NAD values, retold here.

A number with no mark means an inactive call. Activity calls are given as the source filed them.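 How the source made its calls, unless noted: active means normalized viability below 100% at a tested concentration; inactive means the rest.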

The nature of test [1]: drug combination growth inhibition, ovarian cancer – cell-based, oncology-focused library, rucaparib conditional, profiling panel (AID 1508598). Particulars: patient-derived ovarian cancer cells, CellTiter-Glo viability, 144 h, hits give low values. Background: ATP-based viability assays read luminescence as a measure of living cells.
The target of test [2] is NAD(+) hydrolase SARM1 (Homo sapiens) (UniProt Q6SZW1). Nature of the test: blocking NAD cleavage by SARM1 SAM-TIR – cell lysate, NAD-Glo luminescence (AID 1508614;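 active means compound whose remaining NAD level is above about 45 nM, limit read from the data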;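 further: higher remaining NAD means stronger inhibition of SARM1 NADase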). The note with it: SAM-TIR HEK293T lysate NADase, at 1 µM, hits give high values.
The mark [3] stands for this setting: at 5 µM, OCI-P5x cells, with rucaparib 20 µM, 100% = cells with rucaparib alone.
[4] abbreviates: at 5 µM, OCI-P5x cells, without rucaparib.
[5] abbreviates: at 0.000305 µM, OCI-C5x cells, with rucaparib 10 µM, 100% = cells with rucaparib alone.
[6] abbreviates: at 0.000305 µM, OCI-C5x cells, without rucaparib.
Where [7] appears, read: at 0.000305 µM, OCI-P5x cells, with rucaparib 20 µM, 100% = cells with rucaparib alone.
The mark [8] stands for this setting: at 0.000305 µM, OCI-P5x cells, without rucaparib.
[9] abbreviates: at 0.00122 µM, OCI-C5x cells, with rucaparib 10 µM, 100% = cells with rucaparib alone.
The mark [10] stands for this setting: at 0.00122 µM, OCI-C5x cells, without rucaparib.
The mark [11] stands for this setting: at 0.00122 µM, OCI-P5x cells, with rucaparib 20 µM, 100% = cells with rucaparib alone.
Where [12] appears, read: at 0.00122 µM, OCI-P5x cells, without rucaparib.
Where [13] appears, read: at 0.00488 µM, OCI-C5x cells, with rucaparib 10 µM, 100% = cells with rucaparib alone.
The mark [14] stands for this setting: at 0.00488 µM, OCI-C5x cells, without rucaparib.
[15] abbreviates: at 0.00488 µM, OCI-P5x cells, with rucaparib 20 µM, 100% = cells with rucaparib alone.
[16] abbreviates: at 0.00488 µM, OCI-P5x cells, without rucaparib.
The mark [17] stands for this setting: at 0.0195 µM, OCI-C5x cells, with rucaparib 10 µM, 100% = cells with rucaparib alone.
Where [18] appears, read: at 0.0195 µM, OCI-C5x cells, without rucaparib.
The mark [19] stands for this setting: at 0.0195 µM, OCI-P5x cells, with rucaparib 20 µM, 100% = cells with rucaparib alone.
Setting [20] is: at 0.0195 µM, OCI-P5x cells, without rucaparib.
Setting [21] is: at 0.0781 µM, OCI-C5x cells, with rucaparib 10 µM, 100% = cells with rucaparib alone.
[22] abbreviates: at 0.0781 µM, OCI-C5x cells, without rucaparib.
Where [23] appears, read: at 0.0781 µM, OCI-P5x cells, with rucaparib 20 µM, 100% = cells with rucaparib alone.
Setting [24] is: at 0.0781 µM, OCI-P5x cells, without rucaparib.
[25] abbreviates: at 0.313 µM, OCI-C5x cells, with rucaparib 10 µM, 100% = cells with rucaparib alone.
[26] abbreviates: at 0.313 µM, OCI-C5x cells, without rucaparib.
Setting [27] is: at 0.313 µM, OCI-P5x cells, with rucaparib 20 µM, 100% = cells with rucaparib alone.
Where [28] appears, read: at 0.313 µM, OCI-P5x cells, without rucaparib.
The mark [29] stands for this setting: at 1.25 µM, OCI-C5x cells, with rucaparib 10 µM, 100% = cells with rucaparib alone.
The mark [30] stands for this setting: at 1.25 µM, OCI-C5x cells, without rucaparib.
The mark [31] stands for this setting: at 1.25 µM, OCI-P5x cells, with rucaparib 20 µM, 100% = cells with rucaparib alone.
Setting [32] is: at 1.25 µM, OCI-P5x cells, without rucaparib.
Where [33] appears, read: at 5 µM, OCI-C5x cells, with rucaparib 10 µM, 100% = cells with rucaparib alone.
The mark [34] stands for this setting: at 5 µM, OCI-C5x cells, without rucaparib.

NAD(+) hydrolase SARM1 (Homo sapiens), sequence (Q6SZW1 whole entry, looked up): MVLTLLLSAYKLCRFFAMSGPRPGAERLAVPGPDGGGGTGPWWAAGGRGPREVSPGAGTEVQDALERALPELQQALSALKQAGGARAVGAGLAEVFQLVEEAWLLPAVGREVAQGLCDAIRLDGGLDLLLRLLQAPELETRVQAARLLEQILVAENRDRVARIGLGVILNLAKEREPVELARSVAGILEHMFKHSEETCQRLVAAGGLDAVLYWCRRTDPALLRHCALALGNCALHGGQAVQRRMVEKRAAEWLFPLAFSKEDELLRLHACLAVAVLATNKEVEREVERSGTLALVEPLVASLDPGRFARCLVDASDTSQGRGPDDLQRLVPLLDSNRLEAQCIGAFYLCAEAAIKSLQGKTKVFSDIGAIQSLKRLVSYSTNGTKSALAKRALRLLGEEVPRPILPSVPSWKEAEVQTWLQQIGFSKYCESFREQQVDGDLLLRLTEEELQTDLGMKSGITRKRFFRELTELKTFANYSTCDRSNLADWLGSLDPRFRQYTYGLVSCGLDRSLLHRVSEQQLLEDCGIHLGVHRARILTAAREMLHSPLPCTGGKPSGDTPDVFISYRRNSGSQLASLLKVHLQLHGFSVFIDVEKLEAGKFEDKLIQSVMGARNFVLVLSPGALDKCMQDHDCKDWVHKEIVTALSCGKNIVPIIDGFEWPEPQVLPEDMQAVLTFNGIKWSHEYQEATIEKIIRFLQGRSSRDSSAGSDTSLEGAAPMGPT

Consider `CO[C@H]1C[C@@H]2CC[C@@H](C)[C@@](O)(O2)C(=O)C(=O)N2CCCC[C@H]2C(=O)O[C@H]([C@H](C)C[C@@H]2CC[C@@H](O)[C@H](OC)C2)CC(=O)[C@H](C)/C=C(\C)[C@@H](O)[C@H](OC)C(=O)[C@H](C)C[C@H](C)/C=C/C=C/C=C/1C`, for which the figures for the viability in test [1] (setting [3]) and in test [1] (setting [4]) were 65% (active) and 61% (active), respectively.
As to `O=C1[C@H](CC[C@H](O)c2ccc(F)cc2)[C@H](c2ccc(O)cc2)N1c1ccc(F)cc1`, the viability (as a rule, a read-out of living cells in per cent, often relative to untreated cells) in test [1] (setting [5]) was 109%; in test [1] (setting [6]) it was 121%; in test [1] (setting [7]), 106%; in test [1] (setting [8]) it was 117%; in test [1] (setting [9]), 107%; in test [1] (setting [10]), 117%. In addition, the viability in test [1] (setting [11]) was 107%; in test [1] (setting [12]), 114%; in test [1] (setting [13]) it was 111%; in test [1] (setting [14]), 114%; in test [1] (setting [15]) it was 101%; in test [1] (setting [16]) it was 112%. The viability is 109% in test [1] (setting [17]); 118% in test [1] (setting [18]); 104% in test [1] (setting [19]); 106% in test [1] (setting [20]); 107% in test [1] (setting [21]); 108% in test [1] (setting [22]). Besides, the viability in test [1] (setting [23]) is 98% (active); in test [1] (setting [24]), 102%; in test [1] (setting [25]) it was 111%; in test [1] (setting [26]) it was 111%; in test [1] (setting [27]) it was 94.9% (active); in test [1] (setting [28]) it was 104%. For the same compound, the viability in test [1] (setting [29]) is 126%; in test [1] (setting [30]), 111%; in test [1] (setting [31]), 96.5% (active); in test [1] (setting [32]) it was 96.4% (active); in test [1] (setting [33]), 128%; in test [1] (setting [34]), 103%. Further, the viability in test [1] (setting [3]) is 84.2% (active); in test [1] (setting [4]), 94.6% (active).
For `COc1ccc(C2=N[C@@H](c3ccc(Cl)cc3)[C@H](c3ccc(Cl)cc3)N2C(=O)N2CCNC(=O)C2)c(OC(C)C)c1`, the viability is 118% in test [1] (setting [5]); 104% in test [1] (setting [6]); 90.9% (active) in test [1] (setting [7]); 90.5% (active) in test [1] (setting [8]); 117% in test [1] (setting [9]); 104% in test [1] (setting [10]). The viability was 94.2% (active) in test [1] (setting [11]); 89.4% (active) in test [1] (setting [12]); 122% in test [1] (setting [13]); 106% in test [1] (setting [14]); 97.7% (active) in test [1] (setting [15]); 95.5% (active) in test [1] (setting [16]). For the same compound, the viability in test [1] (setting [17]) was 106%; in test [1] (setting [18]), 100%; in test [1] (setting [19]) it was 96.2% (active); in test [1] (setting [20]), 95.8% (active); in test [1] (setting [21]), 113%; in test [1] (setting [22]), 99.5% (active). Moreover, the viability in test [1] (setting [23]) was 100%; in test [1] (setting [24]), 96.7% (active); in test [1] (setting [25]) it was 97.4% (active); in test [1] (setting [26]), 101%; in test [1] (setting [27]) it was 104%; in test [1] (setting [28]), 99.4% (active). Also, the viability is 93.7% (active) in test [1] (setting [29]); 100% in test [1] (setting [30]); 97.7% (active) in test [1] (setting [31]); 101% in test [1] (setting [32]); 84.5% (active) in test [1] (setting [33]); 95.4% (active) in test [1] (setting [34]). Also, the viability was 89.7% (active) in test [1] (setting [3]) and 91.3% (active) in test [1] (setting [4]).
Take `OC[C@H]1O[C@@H](O[C@H]2[C@H](O)[C@@H](O)[C@@H](O)O[C@@H]2CO)[C@H](O)[C@@H](O)[C@H]1O`: in test [2], the remaining NAD is 10 nM.
For `CC1(C)C=C(CN2C/C(=C/c3ccc(F)cc3)C(=O)/C(=C/c3ccc(F)cc3)C2)C(C)(C)N1O`, the viability in test [1] (setting [5]) was 136%; in test [1] (setting [6]) it was 110%; in test [1] (setting [7]), 90.6% (active); in test [1] (setting [8]), 90.1% (active); in test [1] (setting [9]), 117%; in test [1] (setting [10]), 106%. Also, the viability in test [1] (setting [11]) was 80% (active); in test [1] (setting [12]), 81.9% (active); in test [1] (setting [13]), 131%; in test [1] (setting [14]), 112%; in test [1] (setting [15]) it was 74.5% (active); in test [1] (setting [16]), 83.8% (active). Besides, the viability was 127% in test [1] (setting [17]); 112% in test [1] (setting [18]); 71% (active) in test [1] (setting [19]); 81.9% (active) in test [1] (setting [20]); 124% in test [1] (setting [21]); 117% in test [1] (setting [22]). Moreover, the viability in test [1] (setting [23]) is 102%; in test [1] (setting [24]) it was 106%; in test [1] (setting [25]), 125%; in test [1] (setting [26]) it was 109%; in test [1] (setting [27]), 96.7% (active); in test [1] (setting [28]), 103%. The viability in test [1] (setting [29]) is 127%; in test [1] (setting [30]), 118%; in test [1] (setting [31]), 102%; in test [1] (setting [32]), 105%; in test [1] (setting [33]), 124%; in test [1] (setting [34]) it was 115%. For the same compound, the viability in test [1] (setting [3]) is 55.9% (active); in test [1] (setting [4]), 97.4% (active).
As to `COc1ccc(C2=N[C@H](c3ccc(Cl)cc3)[C@@H](c3ccc(Cl)cc3)N2C(=O)N2CCNC(=O)C2)c(OC(C)C)c1`, the viability in test [1] (setting [5]) is 112%; in test [1] (setting [6]), 103%; in test [1] (setting [7]) it was 88.9% (active); in test [1] (setting [8]) it was 86.6% (active); in test [1] (setting [9]), 118%; in test [1] (setting [10]) it was 101%. Besides, the viability was 93.4% (active) in test [1] (setting [11]); 85.3% (active) in test [1] (setting [12]); 130% in test [1] (setting [13]); 112% in test [1] (setting [14]); 95.4% (active) in test [1] (setting [15]); 90.1% (active) in test [1] (setting [16]). Further, the viability in test [1] (setting [17]) was 127%; in test [1] (setting [18]), 105%; in test [1] (setting [19]), 96.3% (active); in test [1] (setting [20]), 86.4% (active); in test [1] (setting [21]), 120%; in test [1] (setting [22]) it was 111%. The viability was 86.1% (active) in test [1] (setting [23]); 78.2% (active) in test [1] (setting [24]); 111% in test [1] (setting [25]); 107% in test [1] (setting [26]); 64.3% (active) in test [1] (setting [27]); 56.8% (active) in test [1] (setting [28]). For the same compound, the viability in test [1] (setting [29]) is 114%; in test [1] (setting [30]) it was 102%; in test [1] (setting [31]), 98.1% (active); in test [1] (setting [32]) it was 98% (active); in test [1] (setting [33]), 182%; in test [1] (setting [34]) it was 137%. The viability was 94.1% (active) in test [1] (setting [3]) and 98.2% (active) in test [1] (setting [4]).
